Screening data as filed in PubChem BioAssay.
Rows were chosen to be rich in hits. Some 2.3% of all compounds tested hit in one or more screens of this group.
LASV entry inh – Lassa virus entry inhibition. Lassa virus pseudotype entry inhibition, cell reporter. Potency, µM (titrated, usually from 37.9 µM), without a hit: at the highest dose activity change, negative = inhibition, most hits filed as inhibitors. 300,000 tested, 1.2% active; calls by dose curve; tested in HEK293 cells; also: nearly all actives have a fitted effect of over 50% in size
AmpC no deterg – AmpC beta-lactamase inhibition without detergent | AmpC nitrocefin hydrolysis, absorbance 480 nm, 0.0001% Triton | Potency, µM (series often up to 57.1 µM), inactives show at the top dose activity change, negative = inhibition, usual class: inhibitors | 330,000 tested, 0.52% active | AID 485341;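 also: plate controls were no compound for no effect and no enzyme for full effect; nearly all actives have a fitted effect of over 20% in size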
Target sequence (P00811 whole entry, looked up): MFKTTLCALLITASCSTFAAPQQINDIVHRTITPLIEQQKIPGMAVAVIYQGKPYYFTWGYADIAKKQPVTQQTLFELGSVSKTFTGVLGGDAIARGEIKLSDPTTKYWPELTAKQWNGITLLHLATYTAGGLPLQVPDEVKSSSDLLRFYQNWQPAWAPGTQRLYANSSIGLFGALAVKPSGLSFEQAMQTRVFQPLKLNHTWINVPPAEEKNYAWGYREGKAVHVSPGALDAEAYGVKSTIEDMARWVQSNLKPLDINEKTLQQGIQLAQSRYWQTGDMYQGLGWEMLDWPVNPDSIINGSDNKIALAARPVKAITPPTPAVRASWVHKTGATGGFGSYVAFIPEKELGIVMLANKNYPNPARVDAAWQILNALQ
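AmpC (5.3 nM in the dispensed reagent) in 20 mM phosphate pH 7.0 with 0.01% (detergent screen) or 0.0001% Triton X-100 was preincubated with compounds for 15 min at room temperature. Nitrocefin was then added from an 800 uM solution, and hydrolysis was followed at 480 nm.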
MARV entry inh – Marburg virus entry inhibition. 300,000 tested, 1.8% active. Marburg virus pseudotyped entry inhibition, cell reporter. Potency, µM (top dose mostly 37.8 µM), for the others: at the top dose activity change, negative = inhibition, actives largely listed as inhibitors; calls by dose curve; tested in HEK293 cells
AmpC inh detg – AmpC beta-lactamase inhibition with detergent present; AmpC hydrolysis of nitrocefin, absorbance 480 nm, 0.01% Triton; P00811; Potency, µM (top dose mostly 114 µM), for inactives: at the highest dose activity change, negative = inhibition, most hits filed as inhibitors; 370,000 tested, 0.041% active;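 also: 0% = no-compound wells and -100% = no-enzyme wells; nearly all actives have a fitted effect of over 25% in size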
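20 mM phosphate pH 7.0 + 0.01% (detergent screen) or 0.0001% Triton X-100; 5.3 nM AmpC reagent; cpd preinc 15 min RT; nitrocefin (800 uM stock) to start; A480 q20 s × 4 min; Activity was normalised to no-enzyme and no-compound control wells.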
AMA1-RON2 inh – disrupts binding of P. falciparum AMA1 to RON2; AlphaScreen AMA1-biotinylated RON2 peptide binding; Potency, µM (doses to about 58.2 µM), for inactives: at the highest dose activity change, negative = inhibition, most hits filed as inhibitors; 360,000 tested, 0.2% active; AID 720542;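 also: 0% = vehicle wells and -100% = peptide control; nearly all actives have a fitted effect of over 45% in size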
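AMA1 (3D7) with his tag at 25 nM final met compounds first, then biotinylated RON2 peptide at 25 nM; detection used donor plus acceptor beads, 10 µg/mL apiece, read by AlphaScreen after 30 min at room temperature.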
Numbers without * were called inactive; [ ] = another dose, or the depositor's remark. Unless noted, calls follow the shape of the dose curve; as a rule, active = well fitted curve in the direction sought with a large enough effect; inconclusive = small, poorly fitted or top-dose-only effect, or another doubt; inactive = no such curve, though single readings can be large; an effect the other way counts as inactive or inconclusive. Unless noted, % is scaled to controls: 0 for no effect and ±100 for the full control effect; potency is read from the fitted curve at half-maximal effect.

How did O=C(/C=C/c1ccc2c(c1)OCO2)NCc1ccco1 do in these assays?
LASV entry inh: 10µM*; AmpC no deterg: -6%; MARV entry inh: -2%; AmpC inh detg: inconclusive; AMA1-RON2 inh: -26%

How did O=S1(=O)c2ccccc2N(Cc2cccc(F)c2)c2ccccc21 do in these assays?
LASV entry inh: 1%[46.1 µM]; AmpC inh detg: 0%

Results for Cc1cc(Br)ccc1NC(=O)CSc1c2c(nc3ccccc13)CCC2 ?
LASV entry inh: -1%[46.1 µM]; MARV entry inh: inconclusive; AmpC inh detg: 0%

What do the screens show for `CC1CCN(CCCCOc2ccc(Cl)cc2)CC1`?
LASV entry inh: 6%[46.1 µM]; AmpC no deterg: 5%; MARV entry inh: 7.9µM*; AmpC inh detg: inconclusive; AMA1-RON2 inh: -11%

Results for CCC(C(=O)Nc1c(C)cccc1C)n1c(-c2ccc(=O)[nH]c2)nc2ccccc21 (configuration not stated) ?
AMA1-RON2 inh: -7%

What do the screens show for `CCN1C(=NCc2cc(OC)c(OC)c(OC)c2)N[C@@H](c2cccc(F)c2)C(C(=O)OC)=C1C`?
AmpC no deterg: 241%; AmpC inh detg: -19%

What do the screens show for `CN(C)c1ccc(N=Nc2ccccc2C(=O)OCC(=O)N(C)C2CCCCC2)cc1`?
LASV entry inh: inconclusive; AmpC no deterg: 16%; MARV entry inh: inconclusive; AmpC inh detg: -12%; AMA1-RON2 inh: -13%

What do the screens show for `COC(=O)C1=C(C)NC(C)=C(C(=O)OC(C)(C)CN(C)CCC(c2ccccc2)c2ccccc2)C1c1cccc([N+](=O)[O-])c1` (configuration not stated)?
LASV entry inh: 8.2µM*; MARV entry inh: inconclusive

What do the screens show for `Cc1ccc2nc(N/C(=N/S(=O)(=O)c3cccs3)c3ccccc3Cl)sc2c1`?
LASV entry inh: -15%; AmpC no deterg: 13µM*; MARV entry inh: inconclusive; AmpC inh detg: -13%; AMA1-RON2 inh: 14%

What do the screens show for `C=CCN1C(=O)[C@]2(OCCC=C[C@@H]2C)c2cc(OC)ccc21`?
MARV entry inh: 37%[14.2 µM]

How did Fc1ccccc1C1c2[nH]c3ccccc3c2CCN1Cc1cccn1-c1ncccn1 (configuration not stated) do in these assays?
LASV entry inh: inconclusive; AmpC no deterg: 15%; MARV entry inh: 3.2µM*; AmpC inh detg: -5%; AMA1-RON2 inh: inconclusive

Results for CNC(=O)C[C@H](C(=O)O)c1ccc(OC(C)C)cc1 ?
MARV entry inh: -7%

Results for C/C=C(/C)C(=O)O[C@H]1C(C)=C2[C@H]([C@@H]1OC(=O)CCCCCCC)[C@@](C)(OC(C)=O)C[C@H](OC(=O)CCC)[C@@]1(O)[C@H]2OC(=O)[C@@]1(C)O ?
LASV entry inh: 0.33µM*; MARV entry inh: 0.15µM*

What do the screens show for `Cc1ccnc(NC(=O)Nc2cccc(F)c2)c1`?
LASV entry inh: 6.5µM*; AmpC no deterg: -15%; MARV entry inh: inconclusive; AmpC inh detg: -7%; AMA1-RON2 inh: 11%

Results for CC(c1ccco1)N(C(=O)C12CC3CC(CC(C)(C3)C1)C2)c1ccccn1 (configuration not stated) ?
LASV entry inh: 11µM*; AmpC no deterg: 9%; MARV entry inh: inconclusive; AmpC inh detg: -6%; AMA1-RON2 inh: -7%

How did O=C(CS(=O)(=O)c1c[nH]c2ccccc12)NC1CCCCC1 do in these assays?
AmpC no deterg: 0.5µM*; AmpC inh detg: -12%; AMA1-RON2 inh: -2%

How did O=C(N/N=C/c1cc([N+](=O)[O-])ccc1O)c1cc(-c2ccccc2)nc2ccccc12 do in these assays?
LASV entry inh: 8.9µM*; AmpC no deterg: -28%; MARV entry inh: 2.5µM*; AmpC inh detg: -12%; AMA1-RON2 inh: 26%

What do the screens show for `CNC(=O)COC(=O)c1ccc(NC(=O)CC#N)cc1`?
LASV entry inh: inconclusive; AmpC no deterg: -14%; MARV entry inh: -4%; AmpC inh detg: 1%; AMA1-RON2 inh: 8%

What do the screens show for `Cc1ccc2nc(-c3ccc4c(c3)OCCO4)cn2c1`?
LASV entry inh: 1µM*; AmpC no deterg: -16%; MARV entry inh: inconclusive; AmpC inh detg: -7%; AMA1-RON2 inh: 6%

How did COc1ccc(C(=O)Nc2ccc(C)c(S(=O)(=O)N3CCCCCC3)c2)cc1 do in these assays?
LASV entry inh: inconclusive; AmpC no deterg: -42%; MARV entry inh: inconclusive; AmpC inh detg: -5%; AMA1-RON2 inh: -5%

What do the screens show for `Cc1ccc[n+](C(C)C(=O)c2ccc(-c3ccccc3)cc2)c1` (configuration not stated)?
LASV entry inh: inconclusive; AmpC no deterg: 8%; MARV entry inh: inconclusive; AmpC inh detg: -4%; AMA1-RON2 inh: -1%

Results for Cc1cc(C)c2c(CC(=O)Nc3ccc(S(=O)(=O)N4CCCC(C)C4)cc3)coc2c1 (configuration not stated) ?
LASV entry inh: -7%[46.1 µM]; MARV entry inh: inconclusive; AmpC inh detg: 16%

How did Cc1cc(C)c2c(c1)-c1c(ssc1=S)C(C)(C)N2C(=O)CN1C(=O)c2ccccc2C1=O do in these assays?
LASV entry inh: -7%; AmpC no deterg: 0%; MARV entry inh: 4µM*; AmpC inh detg: -2%; AMA1-RON2 inh: 2%

Results for Cc1ccc2nc(NC(=O)C3CCN(S(=O)(=O)c4cccs4)CC3)sc2c1 ?
LASV entry inh: 10µM*; AmpC no deterg: -22%; MARV entry inh: inconclusive; AmpC inh detg: 6%; AMA1-RON2 inh: -12%

What do the screens show for `Cc1cc(C(=O)N/N=C2\CC(=O)CC(C)(C)C2)c(C)n1-c1ccc(F)cc1`?
LASV entry inh: 6%; AmpC no deterg: -33%; MARV entry inh: -14%; AmpC inh detg: -6%; AMA1-RON2 inh: 9%[11.6 µM]

Results for Cc1ccc(-c2cc(C(=O)N/N=C/c3c(C)nn(-c4ccccc4)c3C)[nH]n2)cc1 ?
AmpC no deterg: 61%; MARV entry inh: -2%; AmpC inh detg: -1%

Results for CC(C)n1cc(CN2CCCC(C(=O)Nc3cccc(-c4cc5ccccc5[nH]4)c3)C2)cn1 (configuration not stated) ?
LASV entry inh: 7.1µM*; AmpC no deterg: 136%; MARV entry inh: inconclusive; AmpC inh detg: -7%; AMA1-RON2 inh: inconclusive

What do the screens show for `O=C(NCC1CCCO1)C(c1ccc(F)cc1)N(C(=O)Cn1nnc(-c2ccc(F)cc2)n1)c1cccc(O)c1` (configuration not stated)?
LASV entry inh: -1%; AmpC no deterg: 119%; MARV entry inh: 10µM*; AmpC inh detg: -2%; AMA1-RON2 inh: -18%

What do the screens show for `O=C(Nc1ccc(N2CCCC2)c(Cl)c1)c1ccc([N+](=O)[O-])o1`?
LASV entry inh: inconclusive; AmpC no deterg: -7%; MARV entry inh: 8.9µM*; AmpC inh detg: 5%; AMA1-RON2 inh: inconclusive

Results for CCOC(=O)N/N=C1\C[C@@H](O)[C@@H](O)[C@@H]2[C@@H]3C(=O)N(C4CCCCC4)C(=O)[C@@H]3CC[C@H]12 ?
MARV entry inh: -25%[14.2 µM]

What do the screens show for `C=CCc1cccc(/C=N\n2cnnc2)c1O`?
MARV entry inh: 38%
